Reference: the supplement of paper PMC11732987, “Enantioselective OTUD7B fragment discovery through chemoproteomics screening and high-throughput optimisation” (Communications Chemistry, 2025)

What was measured:
Experiment in all cases: log2 ratio of Biotin-Ahx-Ub-VS probe labelling (fragment/DMSO); higher = less target engagement (more negative = stronger competition), active = hit call of the paper (q ≤ 0.05, log2 ratio ≤ -1)
Settings in all cases: compound concentration: 200 uM; treatment time: 3 h
[1] = biological target: T1, USP19 (UniProt O94966)
T1 sequence (whole entry): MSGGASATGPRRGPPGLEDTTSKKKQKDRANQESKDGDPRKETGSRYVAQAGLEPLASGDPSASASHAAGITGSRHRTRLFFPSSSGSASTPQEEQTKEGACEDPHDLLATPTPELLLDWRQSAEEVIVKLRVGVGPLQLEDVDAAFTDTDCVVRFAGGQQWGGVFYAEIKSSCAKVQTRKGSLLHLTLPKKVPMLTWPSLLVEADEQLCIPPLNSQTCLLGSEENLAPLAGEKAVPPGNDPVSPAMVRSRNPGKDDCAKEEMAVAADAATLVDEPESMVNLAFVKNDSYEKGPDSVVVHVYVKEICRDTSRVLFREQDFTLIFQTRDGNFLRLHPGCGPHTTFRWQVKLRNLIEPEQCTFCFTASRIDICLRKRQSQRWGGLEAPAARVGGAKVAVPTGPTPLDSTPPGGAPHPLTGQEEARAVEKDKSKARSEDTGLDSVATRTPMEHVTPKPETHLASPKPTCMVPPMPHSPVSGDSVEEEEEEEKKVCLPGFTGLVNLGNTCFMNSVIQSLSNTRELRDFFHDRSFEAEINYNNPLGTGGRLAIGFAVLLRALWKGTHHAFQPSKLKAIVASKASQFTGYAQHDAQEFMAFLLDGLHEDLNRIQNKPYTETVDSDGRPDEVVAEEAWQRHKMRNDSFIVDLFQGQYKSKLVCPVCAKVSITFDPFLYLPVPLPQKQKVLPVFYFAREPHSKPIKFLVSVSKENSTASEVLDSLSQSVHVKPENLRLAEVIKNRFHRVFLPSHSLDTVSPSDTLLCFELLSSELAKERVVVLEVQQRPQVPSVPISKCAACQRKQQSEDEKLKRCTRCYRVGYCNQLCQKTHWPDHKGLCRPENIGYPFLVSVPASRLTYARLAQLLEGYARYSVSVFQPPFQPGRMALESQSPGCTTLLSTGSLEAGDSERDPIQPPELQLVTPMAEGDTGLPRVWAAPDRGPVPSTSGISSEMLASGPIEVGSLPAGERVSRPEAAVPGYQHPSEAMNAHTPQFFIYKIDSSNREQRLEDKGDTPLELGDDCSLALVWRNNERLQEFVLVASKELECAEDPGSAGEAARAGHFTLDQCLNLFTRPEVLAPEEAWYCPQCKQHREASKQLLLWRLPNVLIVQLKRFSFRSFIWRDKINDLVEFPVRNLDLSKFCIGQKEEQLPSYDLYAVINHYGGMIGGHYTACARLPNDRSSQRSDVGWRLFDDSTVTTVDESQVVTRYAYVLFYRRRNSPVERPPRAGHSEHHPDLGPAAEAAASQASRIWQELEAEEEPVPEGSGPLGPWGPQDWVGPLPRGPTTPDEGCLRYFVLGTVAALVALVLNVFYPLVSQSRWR
Method in brief: (§1)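 HEK293T lysate in Tris/CHAPS/IGEPAL buffer with protease inhibitors (495 µg per sample) was given fragment at 200 µM or vehicle for 3 h, in triplicate. It then received Biotin-Ahx-Ub-VS at 0.5 µM final for 1 h. Labelled DUBs were NeutrAvidin-enriched, digested with LysC and trypsin, and run by diaPASEF LC-MS/MS. Values are average log2 fragment/vehicle ratios by unpaired t-test on global-median-normalised Spectronaut quantities of proteins with ≥2 unique peptides.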

[2] = biological target: T2, USP22 (UniProt Q9UPT9)
T2 sequence (whole entry): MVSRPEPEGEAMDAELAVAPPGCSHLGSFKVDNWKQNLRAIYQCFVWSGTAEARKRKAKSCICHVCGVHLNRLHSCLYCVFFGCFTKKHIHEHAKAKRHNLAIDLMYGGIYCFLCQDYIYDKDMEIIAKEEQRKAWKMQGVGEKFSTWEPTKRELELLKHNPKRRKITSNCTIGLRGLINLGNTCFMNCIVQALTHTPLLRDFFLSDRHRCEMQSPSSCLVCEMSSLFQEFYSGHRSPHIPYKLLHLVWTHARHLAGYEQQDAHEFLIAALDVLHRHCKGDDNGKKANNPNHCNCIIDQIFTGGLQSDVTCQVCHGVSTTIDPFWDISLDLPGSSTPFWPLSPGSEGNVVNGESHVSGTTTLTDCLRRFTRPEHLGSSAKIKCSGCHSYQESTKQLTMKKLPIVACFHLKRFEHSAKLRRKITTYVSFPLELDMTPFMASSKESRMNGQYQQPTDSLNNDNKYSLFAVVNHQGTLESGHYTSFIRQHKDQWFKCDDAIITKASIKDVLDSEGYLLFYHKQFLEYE
Method in brief: as §1

[3] = biological target: USP24 (UniProt Q9UPU5)
Method in brief: as §1

[4] = biological target: T3, USP25 (UniProt Q9UHP3)
T3 sequence (whole entry): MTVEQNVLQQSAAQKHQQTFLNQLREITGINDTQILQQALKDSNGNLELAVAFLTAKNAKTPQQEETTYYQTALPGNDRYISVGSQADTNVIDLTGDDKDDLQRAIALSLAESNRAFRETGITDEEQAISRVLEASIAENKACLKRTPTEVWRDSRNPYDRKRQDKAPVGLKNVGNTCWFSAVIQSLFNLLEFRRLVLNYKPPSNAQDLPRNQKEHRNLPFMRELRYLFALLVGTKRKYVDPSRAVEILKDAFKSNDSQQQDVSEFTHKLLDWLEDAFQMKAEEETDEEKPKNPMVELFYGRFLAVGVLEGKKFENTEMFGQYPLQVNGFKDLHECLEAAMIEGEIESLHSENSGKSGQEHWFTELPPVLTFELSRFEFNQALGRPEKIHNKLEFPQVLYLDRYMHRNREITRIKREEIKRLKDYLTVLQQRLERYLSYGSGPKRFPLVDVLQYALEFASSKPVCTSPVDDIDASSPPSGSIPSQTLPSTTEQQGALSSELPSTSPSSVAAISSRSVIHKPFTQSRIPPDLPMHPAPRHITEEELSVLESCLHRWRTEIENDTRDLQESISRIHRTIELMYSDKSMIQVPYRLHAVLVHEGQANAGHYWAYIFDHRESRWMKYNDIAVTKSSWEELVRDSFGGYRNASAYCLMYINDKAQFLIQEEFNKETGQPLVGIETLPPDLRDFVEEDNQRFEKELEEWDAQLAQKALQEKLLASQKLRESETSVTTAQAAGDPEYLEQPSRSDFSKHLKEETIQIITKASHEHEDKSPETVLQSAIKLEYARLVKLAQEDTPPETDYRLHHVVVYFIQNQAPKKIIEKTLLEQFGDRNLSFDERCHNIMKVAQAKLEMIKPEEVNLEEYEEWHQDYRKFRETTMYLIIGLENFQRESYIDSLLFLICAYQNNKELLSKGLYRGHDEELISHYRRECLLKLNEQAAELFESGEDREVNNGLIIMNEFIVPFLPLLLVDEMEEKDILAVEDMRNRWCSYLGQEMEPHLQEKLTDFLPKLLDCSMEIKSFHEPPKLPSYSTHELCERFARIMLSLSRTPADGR
Method in brief: as §1

[5] = biological target: T4, USP28 (UniProt Q96RU2)
T4 sequence (whole entry): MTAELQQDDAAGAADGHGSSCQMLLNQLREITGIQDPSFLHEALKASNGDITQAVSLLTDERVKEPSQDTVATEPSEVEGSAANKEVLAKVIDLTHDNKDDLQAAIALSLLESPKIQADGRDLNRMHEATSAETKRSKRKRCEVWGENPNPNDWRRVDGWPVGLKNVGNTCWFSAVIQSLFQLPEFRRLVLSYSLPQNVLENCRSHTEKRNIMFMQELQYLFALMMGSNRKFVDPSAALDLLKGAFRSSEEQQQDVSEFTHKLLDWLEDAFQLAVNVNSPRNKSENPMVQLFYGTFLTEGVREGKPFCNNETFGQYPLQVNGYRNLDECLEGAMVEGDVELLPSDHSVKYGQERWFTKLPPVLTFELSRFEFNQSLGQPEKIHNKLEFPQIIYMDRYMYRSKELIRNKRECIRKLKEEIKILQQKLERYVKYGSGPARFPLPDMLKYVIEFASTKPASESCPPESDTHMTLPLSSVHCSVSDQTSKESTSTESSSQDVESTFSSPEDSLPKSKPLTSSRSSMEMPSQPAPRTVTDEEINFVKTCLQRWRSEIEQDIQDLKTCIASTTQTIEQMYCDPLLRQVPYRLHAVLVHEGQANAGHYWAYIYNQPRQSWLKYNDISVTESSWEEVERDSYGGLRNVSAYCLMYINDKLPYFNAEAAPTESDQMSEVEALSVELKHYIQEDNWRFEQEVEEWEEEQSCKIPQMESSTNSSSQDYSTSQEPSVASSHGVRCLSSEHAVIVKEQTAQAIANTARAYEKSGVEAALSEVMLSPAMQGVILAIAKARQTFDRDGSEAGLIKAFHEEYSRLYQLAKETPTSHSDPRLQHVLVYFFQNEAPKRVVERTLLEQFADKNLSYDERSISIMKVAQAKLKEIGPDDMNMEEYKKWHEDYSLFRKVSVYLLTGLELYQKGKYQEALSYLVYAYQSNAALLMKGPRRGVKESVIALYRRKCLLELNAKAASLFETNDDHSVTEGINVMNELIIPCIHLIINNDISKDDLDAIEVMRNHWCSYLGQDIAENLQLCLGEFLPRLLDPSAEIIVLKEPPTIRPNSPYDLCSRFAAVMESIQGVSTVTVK
Method in brief: as §1

Measured: log2 ratio of Biotin-Ahx-Ub-VS probe labelling

Sequence of USP24 (Q9UPU5 whole entry): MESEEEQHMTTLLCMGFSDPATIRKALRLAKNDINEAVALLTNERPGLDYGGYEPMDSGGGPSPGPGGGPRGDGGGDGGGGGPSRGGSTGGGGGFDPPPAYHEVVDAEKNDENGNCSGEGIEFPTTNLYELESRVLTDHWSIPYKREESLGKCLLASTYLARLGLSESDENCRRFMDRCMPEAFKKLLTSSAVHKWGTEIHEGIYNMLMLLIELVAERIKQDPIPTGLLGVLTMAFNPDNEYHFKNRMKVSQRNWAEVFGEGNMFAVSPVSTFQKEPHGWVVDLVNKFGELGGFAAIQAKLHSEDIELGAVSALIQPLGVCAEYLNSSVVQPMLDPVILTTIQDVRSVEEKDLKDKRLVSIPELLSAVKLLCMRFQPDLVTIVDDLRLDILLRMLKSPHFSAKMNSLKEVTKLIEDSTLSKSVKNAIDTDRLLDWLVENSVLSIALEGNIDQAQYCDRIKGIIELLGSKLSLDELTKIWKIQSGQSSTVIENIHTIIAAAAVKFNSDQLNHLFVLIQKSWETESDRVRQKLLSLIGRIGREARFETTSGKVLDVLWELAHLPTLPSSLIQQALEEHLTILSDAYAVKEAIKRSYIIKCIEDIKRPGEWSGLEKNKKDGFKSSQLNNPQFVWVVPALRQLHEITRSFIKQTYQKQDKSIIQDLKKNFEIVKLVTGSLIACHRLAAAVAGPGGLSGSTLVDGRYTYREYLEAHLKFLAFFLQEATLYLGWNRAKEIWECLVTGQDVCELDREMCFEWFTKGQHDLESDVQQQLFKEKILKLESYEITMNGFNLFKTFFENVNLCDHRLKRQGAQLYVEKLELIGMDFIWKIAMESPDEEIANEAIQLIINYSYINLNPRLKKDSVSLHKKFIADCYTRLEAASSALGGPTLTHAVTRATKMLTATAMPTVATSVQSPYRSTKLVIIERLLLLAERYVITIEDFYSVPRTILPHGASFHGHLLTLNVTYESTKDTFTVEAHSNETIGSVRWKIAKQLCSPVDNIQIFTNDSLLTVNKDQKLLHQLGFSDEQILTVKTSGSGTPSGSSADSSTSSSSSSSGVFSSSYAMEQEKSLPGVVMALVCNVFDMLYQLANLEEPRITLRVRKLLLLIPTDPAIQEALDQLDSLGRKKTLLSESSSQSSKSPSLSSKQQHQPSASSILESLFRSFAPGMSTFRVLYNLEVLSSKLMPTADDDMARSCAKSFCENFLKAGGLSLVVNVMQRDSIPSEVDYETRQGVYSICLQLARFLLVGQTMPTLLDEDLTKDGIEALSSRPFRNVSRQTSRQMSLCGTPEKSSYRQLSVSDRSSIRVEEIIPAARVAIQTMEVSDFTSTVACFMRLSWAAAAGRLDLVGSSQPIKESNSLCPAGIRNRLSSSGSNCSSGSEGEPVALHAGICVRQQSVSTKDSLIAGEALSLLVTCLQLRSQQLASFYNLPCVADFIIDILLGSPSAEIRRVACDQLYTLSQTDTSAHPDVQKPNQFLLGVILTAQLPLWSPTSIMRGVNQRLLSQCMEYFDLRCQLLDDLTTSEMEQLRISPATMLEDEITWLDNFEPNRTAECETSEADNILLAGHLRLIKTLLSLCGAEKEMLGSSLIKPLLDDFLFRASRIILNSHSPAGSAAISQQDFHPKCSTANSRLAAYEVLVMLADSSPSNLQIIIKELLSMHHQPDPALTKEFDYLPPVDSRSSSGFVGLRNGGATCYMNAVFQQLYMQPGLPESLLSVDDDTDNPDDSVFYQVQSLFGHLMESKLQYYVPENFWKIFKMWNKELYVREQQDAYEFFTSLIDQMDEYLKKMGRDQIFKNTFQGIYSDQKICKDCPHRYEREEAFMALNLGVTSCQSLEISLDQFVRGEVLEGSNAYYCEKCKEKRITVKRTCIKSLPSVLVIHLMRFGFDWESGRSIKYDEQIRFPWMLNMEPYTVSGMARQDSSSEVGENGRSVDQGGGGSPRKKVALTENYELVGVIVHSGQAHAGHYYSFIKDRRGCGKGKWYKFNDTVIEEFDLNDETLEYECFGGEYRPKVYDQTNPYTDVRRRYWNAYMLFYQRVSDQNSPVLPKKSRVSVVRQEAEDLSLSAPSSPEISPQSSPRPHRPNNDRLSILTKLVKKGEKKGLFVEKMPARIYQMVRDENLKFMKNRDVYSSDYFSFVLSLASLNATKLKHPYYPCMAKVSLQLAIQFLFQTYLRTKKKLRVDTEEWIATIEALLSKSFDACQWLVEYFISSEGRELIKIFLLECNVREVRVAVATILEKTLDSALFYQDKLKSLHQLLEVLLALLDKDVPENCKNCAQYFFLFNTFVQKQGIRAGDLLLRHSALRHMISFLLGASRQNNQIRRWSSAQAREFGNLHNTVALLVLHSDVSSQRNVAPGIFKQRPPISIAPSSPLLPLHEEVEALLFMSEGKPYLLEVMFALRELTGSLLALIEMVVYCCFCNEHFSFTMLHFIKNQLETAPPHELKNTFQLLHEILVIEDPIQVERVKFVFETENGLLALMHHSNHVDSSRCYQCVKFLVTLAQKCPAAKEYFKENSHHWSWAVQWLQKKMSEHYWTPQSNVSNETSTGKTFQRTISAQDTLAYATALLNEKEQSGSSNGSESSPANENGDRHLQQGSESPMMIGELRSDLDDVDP

O=C(CCl)N1CCOC2(CCC2)CC1
inactive: [1] -0.704 | [2] -0.382 | [3] -0.23 | [4] -0.448 | [5] -0.346
